Results published in the supplement of paper PMC10849652.
About 8,800 targets were measured; listed, in parts, are those with a hit and a random draw of the rest. About 0.5% of all pairs of compound and target were hits. Values without a mark were called inactive.

Compound: CC1=C2C(=CC=C1)N=C(N(C2=O)C3=CC=CC=C3C)CN4C=NC5=C(N=CN=C54)N
Assay: log2 fold change, soluble protein after heating vs DMSO (PISA); higher = thermal stabilisation; K562 lysate, 10 uM; active = over 0.2 and 3.5 SD of the protein, either way, in both replicates (recomputed)
In short: (§1)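 Soluble protein was defined as the supernatant remaining after 21,000xg for 90 min, following pooling of heated aliquots and adjustment to 0.5% NP-40 at 4°C. Before that, crude K562 extract at 1 mg/mL protein in PBS pH 7.4 with 1 mM MgCl2 was treated with 10 μM compound for 30 min and heated for 3 min across 48°C-58°C. Quantification used TMTpro 16plex LC-MS/MS with channel sums equalised, and values are log-two fold changes in thermal stability relative to solvent controls from duplicates.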

Chain of UniProt Q9H582 (Q9H582 whole entry, looked up): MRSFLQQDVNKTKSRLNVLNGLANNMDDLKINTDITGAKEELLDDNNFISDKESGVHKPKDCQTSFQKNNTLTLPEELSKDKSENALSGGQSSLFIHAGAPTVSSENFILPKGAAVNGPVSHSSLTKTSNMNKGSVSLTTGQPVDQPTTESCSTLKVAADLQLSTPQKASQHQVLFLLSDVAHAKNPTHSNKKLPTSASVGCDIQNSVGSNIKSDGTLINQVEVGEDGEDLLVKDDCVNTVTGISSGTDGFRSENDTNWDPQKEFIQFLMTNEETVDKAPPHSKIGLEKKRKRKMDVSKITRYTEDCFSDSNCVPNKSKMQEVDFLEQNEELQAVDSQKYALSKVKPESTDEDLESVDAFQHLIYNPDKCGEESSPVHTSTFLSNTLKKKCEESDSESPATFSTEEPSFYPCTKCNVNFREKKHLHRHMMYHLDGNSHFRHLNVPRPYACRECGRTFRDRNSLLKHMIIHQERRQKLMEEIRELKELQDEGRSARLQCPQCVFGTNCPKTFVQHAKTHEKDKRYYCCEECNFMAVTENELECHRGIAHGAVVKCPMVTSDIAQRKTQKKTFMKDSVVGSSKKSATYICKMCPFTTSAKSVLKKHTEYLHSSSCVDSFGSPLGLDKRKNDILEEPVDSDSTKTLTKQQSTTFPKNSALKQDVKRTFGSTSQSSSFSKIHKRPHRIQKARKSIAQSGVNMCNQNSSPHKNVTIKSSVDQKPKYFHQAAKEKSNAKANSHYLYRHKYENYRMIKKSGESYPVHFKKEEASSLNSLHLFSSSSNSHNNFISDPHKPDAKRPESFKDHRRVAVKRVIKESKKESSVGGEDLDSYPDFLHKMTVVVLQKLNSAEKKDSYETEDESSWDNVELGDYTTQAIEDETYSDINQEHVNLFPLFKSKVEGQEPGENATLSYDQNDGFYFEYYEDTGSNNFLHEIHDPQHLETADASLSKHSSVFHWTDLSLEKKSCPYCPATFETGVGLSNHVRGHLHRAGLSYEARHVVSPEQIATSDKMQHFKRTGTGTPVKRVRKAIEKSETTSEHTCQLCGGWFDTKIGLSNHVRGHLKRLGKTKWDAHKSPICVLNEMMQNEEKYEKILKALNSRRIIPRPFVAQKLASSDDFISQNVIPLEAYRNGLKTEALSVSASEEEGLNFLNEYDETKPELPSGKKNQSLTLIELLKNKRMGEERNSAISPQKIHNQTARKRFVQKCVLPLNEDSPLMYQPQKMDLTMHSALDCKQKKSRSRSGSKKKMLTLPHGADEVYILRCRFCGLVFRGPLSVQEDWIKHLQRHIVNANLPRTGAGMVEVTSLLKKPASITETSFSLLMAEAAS
Chain of UniProt Q8NI36 (Q8NI36 whole entry, looked up): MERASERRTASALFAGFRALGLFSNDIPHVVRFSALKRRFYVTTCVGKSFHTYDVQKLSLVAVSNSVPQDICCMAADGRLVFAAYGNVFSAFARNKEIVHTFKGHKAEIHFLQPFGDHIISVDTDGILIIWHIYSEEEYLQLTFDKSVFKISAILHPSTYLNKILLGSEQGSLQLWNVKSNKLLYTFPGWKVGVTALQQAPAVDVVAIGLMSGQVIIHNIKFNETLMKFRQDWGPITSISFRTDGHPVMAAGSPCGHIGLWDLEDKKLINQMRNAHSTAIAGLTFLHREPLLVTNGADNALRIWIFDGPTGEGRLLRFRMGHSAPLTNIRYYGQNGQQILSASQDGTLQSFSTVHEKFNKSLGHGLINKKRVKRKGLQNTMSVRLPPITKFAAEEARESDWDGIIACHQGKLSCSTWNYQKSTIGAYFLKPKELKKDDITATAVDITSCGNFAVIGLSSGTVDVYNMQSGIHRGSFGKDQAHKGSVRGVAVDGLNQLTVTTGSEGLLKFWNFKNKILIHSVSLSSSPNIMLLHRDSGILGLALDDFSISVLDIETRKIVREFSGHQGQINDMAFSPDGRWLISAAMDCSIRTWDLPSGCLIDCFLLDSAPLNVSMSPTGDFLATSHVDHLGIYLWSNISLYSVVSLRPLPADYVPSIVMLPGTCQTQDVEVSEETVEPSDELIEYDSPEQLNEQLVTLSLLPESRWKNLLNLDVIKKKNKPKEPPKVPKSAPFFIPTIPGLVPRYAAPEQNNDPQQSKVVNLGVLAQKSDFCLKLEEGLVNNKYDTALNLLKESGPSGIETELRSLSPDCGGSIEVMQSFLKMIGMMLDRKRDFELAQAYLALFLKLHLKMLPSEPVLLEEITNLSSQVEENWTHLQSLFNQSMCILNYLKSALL
Chain of UniProt Q9P1Q0 (Q9P1Q0 whole entry, looked up): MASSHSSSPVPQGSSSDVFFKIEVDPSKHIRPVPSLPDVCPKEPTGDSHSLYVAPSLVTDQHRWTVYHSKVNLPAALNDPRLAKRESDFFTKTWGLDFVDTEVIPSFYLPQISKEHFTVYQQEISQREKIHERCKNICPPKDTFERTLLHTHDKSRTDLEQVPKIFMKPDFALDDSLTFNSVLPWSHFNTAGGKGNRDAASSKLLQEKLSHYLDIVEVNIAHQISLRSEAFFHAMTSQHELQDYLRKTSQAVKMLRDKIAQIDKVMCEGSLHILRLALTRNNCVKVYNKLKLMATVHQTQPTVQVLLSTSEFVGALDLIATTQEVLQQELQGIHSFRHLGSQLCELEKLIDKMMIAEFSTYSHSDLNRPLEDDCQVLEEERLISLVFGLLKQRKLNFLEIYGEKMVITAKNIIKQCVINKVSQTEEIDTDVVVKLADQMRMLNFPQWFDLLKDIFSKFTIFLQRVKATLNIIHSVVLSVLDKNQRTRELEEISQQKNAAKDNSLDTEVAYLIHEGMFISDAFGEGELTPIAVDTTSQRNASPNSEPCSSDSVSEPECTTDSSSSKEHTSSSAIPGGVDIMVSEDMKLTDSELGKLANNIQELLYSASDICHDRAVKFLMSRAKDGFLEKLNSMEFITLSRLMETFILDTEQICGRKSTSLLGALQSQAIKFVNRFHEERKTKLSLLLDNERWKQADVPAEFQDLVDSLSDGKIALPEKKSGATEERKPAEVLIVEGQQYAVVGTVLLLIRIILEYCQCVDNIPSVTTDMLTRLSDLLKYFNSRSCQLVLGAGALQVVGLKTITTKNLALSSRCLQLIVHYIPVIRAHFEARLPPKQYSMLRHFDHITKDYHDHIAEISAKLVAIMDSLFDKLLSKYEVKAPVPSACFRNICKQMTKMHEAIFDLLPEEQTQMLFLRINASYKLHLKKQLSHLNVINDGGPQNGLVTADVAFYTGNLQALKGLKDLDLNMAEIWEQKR
Chain of UniProt P40337 (P40337 whole entry, looked up): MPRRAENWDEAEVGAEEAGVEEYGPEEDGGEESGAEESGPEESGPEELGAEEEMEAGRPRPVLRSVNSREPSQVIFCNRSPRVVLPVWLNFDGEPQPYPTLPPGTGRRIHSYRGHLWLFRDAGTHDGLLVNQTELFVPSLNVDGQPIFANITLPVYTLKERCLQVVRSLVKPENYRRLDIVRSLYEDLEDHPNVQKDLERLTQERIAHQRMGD
Chain of UniProt Q9P253 (Q9P253 whole entry, looked up): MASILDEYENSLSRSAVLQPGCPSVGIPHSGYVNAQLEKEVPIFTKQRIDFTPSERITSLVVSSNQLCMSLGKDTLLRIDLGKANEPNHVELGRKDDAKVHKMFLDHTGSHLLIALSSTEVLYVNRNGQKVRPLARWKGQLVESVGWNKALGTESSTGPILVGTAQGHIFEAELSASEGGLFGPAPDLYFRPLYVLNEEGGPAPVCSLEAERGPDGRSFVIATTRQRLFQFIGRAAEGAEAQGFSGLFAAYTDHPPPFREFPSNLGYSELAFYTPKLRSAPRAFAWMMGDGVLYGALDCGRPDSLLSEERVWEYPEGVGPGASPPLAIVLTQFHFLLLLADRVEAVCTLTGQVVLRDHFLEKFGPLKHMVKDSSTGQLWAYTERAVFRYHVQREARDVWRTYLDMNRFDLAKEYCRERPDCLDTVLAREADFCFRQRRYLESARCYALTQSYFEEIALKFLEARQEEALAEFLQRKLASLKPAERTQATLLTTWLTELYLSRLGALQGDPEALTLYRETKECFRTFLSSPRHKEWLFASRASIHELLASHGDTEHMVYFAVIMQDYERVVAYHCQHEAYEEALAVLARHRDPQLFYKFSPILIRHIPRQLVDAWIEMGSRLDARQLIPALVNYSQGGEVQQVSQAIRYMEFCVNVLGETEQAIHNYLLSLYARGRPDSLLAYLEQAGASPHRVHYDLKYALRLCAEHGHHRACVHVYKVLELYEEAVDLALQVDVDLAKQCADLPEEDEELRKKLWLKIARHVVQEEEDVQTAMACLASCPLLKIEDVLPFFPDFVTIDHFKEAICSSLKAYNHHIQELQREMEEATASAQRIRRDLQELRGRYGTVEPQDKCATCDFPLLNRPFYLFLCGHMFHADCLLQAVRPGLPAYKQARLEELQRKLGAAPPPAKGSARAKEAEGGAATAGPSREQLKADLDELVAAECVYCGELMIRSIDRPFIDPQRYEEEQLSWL
Chain of UniProt P50552 (P50552 whole entry, looked up): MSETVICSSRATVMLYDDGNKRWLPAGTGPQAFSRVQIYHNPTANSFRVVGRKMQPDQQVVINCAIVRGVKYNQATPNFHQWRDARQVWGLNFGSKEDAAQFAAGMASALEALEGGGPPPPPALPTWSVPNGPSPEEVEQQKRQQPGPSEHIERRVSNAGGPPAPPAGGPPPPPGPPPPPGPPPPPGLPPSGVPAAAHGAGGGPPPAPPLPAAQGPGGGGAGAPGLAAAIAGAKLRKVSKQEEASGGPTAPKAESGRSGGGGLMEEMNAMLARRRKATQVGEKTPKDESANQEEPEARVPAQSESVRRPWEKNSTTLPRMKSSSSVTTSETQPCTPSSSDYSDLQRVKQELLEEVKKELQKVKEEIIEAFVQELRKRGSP
Chain of UniProt P58557 (P58557 whole entry, looked up): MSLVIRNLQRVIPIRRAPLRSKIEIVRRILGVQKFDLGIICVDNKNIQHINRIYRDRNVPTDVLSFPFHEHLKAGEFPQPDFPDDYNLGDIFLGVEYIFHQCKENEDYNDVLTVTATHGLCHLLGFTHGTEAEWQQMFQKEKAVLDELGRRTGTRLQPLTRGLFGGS

| Target | log2 fold change |
| --- | --- |
| YME1L1 (UniProt Q96TA2) | 0.032 |
| VPS72 (UniProt Q15906) | 0.027 |
| ZBTB40 (UniProt Q9NUA8) | -0.06 |
| WDR45 isoform 2 (UniProt Q9Y484) | 0.073 |
| USP8 (UniProt P40818) | 0.01 |
| VPS18 (UniProt Q9P253) | 0.032 |
| WDR77 (UniProt Q9BQA1) | 0.012 |
| YBEY (UniProt P58557) | 0.046 |
| ZKSCAN8 (UniProt Q15776) | -0.065 |
| ZDHHC17 (UniProt Q8IUH5) | 0.057 |
| VPS33A (UniProt Q96AX1) | 0.014 |
| USP16 (UniProt Q9Y5T5) | 0.011 |
| VHL (UniProt P40337) | -0.029 |
| ZNF644 (UniProt Q9H582) | -0.098 |
| WDR36 (UniProt Q8NI36) | 0.06 |
| VASP (UniProt P50552) | 0.008 |
| UTP3 (UniProt Q9NQZ2) | 0.076 |
| VPS54 (UniProt Q9P1Q0) | 0.044 |

Compound: Cc1sc2c(c1C)C(c1ccc(Cl)cc1)=N[C@@H](CC(=O)OC(C)(C)C)c1nnc(C)n1-2
Assay: as above
In short: as §1

| Target | log2 fold change |
| --- | --- |
| YME1L1 (UniProt Q96TA2) | -0.008 |
| ZNF346 (UniProt Q9UL40) | -0.205 (active) |
| ZNF146 (UniProt Q15072) | -0.059 |
| VPS72 (UniProt Q15906) | -0.015 |
| VASN (UniProt Q6EMK4) | -0.017 |
| ZBTB40 (UniProt Q9NUA8) | -0.004 |
| ZNF281 (UniProt Q9Y2X9) | -0.02 |
| WDR45 isoform 2 (UniProt Q9Y484) | -0.018 |
| WAC isoform 5 (UniProt Q9BTA9) | -0.232 |
| WAS (UniProt P42768) | -0.095 |
| USP8 (UniProt P40818) | 0.009 |
| VPS18 (UniProt Q9P253) | 0.067 |
| WDR77 (UniProt Q9BQA1) | 0.006 |
| WSB1 (UniProt Q9Y6I7) | 0.036 |
| YBEY (UniProt P58557) | -0.016 |
| ZKSCAN8 (UniProt Q15776) | -0.026 |
| ZDHHC17 (UniProt Q8IUH5) | -0.181 |
| VPS33A (UniProt Q96AX1) | -0.013 |
| USP16 (UniProt Q9Y5T5) | 0.038 |
| VHL (UniProt P40337) | -0.178 |
| ZNF644 (UniProt Q9H582) | -0.009 |
| WDR36 (UniProt Q8NI36) | 0.025 |
| VASP (UniProt P50552) | -0.052 |
| UTP3 (UniProt Q9NQZ2) | -0.158 |
| WIPI1 (UniProt Q5MNZ9) | 0.035 |
| VPS54 (UniProt Q9P1Q0) | 0.053 |

Compound: c1ccc([C@@H]2C[C@H]2NC2CCNCC2)cc1
Assay: as above
In short: as §1

| Target | log2 fold change |
| --- | --- |
| UNC13A (UniProt Q9UPW8) | -0.966 |
| YME1L1 (UniProt Q96TA2) | 0.002 |
| ZNF346 (UniProt Q9UL40) | -0.086 |
| VPS72 (UniProt Q15906) | -0.035 |
| ZYG11A (UniProt Q6WRX3) | -0.012 |
| UTRN isoform 2 (UniProt P46939) | 0.062 |
| ZBTB40 (UniProt Q9NUA8) | -0.432 (active) |
| WDR45 isoform 2 (UniProt Q9Y484) | -0.014 |
| WAS (UniProt P42768) | 0.053 |
| USP8 (UniProt P40818) | 0.036 |
| VPS18 (UniProt Q9P253) | 0.012 |
| WDR77 (UniProt Q9BQA1) | 0.006 |
| WSB1 (UniProt Q9Y6I7) | -0.036 |
| WIPI2 isoform 6 (UniProt Q9Y4P8) | -0.073 |
| ZDHHC17 (UniProt Q8IUH5) | -0.578 |
| VPS33A (UniProt Q96AX1) | -0.01 |
| USP16 (UniProt Q9Y5T5) | -0.002 |
| VHL (UniProt P40337) | 0.08 |
| ZNF644 (UniProt Q9H582) | 0.01 |
| WDR36 (UniProt Q8NI36) | 0.035 |
| ZSCAN21 (UniProt Q9Y5A6) | -0.074 |
| VASP (UniProt P50552) | 0.017 |
| UTP3 (UniProt Q9NQZ2) | 0.018 |
| WIPI1 (UniProt Q5MNZ9) | -0.031 |
| VPS54 (UniProt Q9P1Q0) | -0.217 |
